D1 antag = antagonists of human D1 dopamine receptor. activity change, negative = inhibition, % at 10 µM. HEK293 TREx D1 cells, calcium flux, dopamine EC80; stronger effect = lower value. P21728. 3.2% of 360,000 active; in the data active means activity change below about -30%; further: on the % scale 0 is the no-effect control and ±100 the full control effect
Target sequence (P21728 whole entry, looked up): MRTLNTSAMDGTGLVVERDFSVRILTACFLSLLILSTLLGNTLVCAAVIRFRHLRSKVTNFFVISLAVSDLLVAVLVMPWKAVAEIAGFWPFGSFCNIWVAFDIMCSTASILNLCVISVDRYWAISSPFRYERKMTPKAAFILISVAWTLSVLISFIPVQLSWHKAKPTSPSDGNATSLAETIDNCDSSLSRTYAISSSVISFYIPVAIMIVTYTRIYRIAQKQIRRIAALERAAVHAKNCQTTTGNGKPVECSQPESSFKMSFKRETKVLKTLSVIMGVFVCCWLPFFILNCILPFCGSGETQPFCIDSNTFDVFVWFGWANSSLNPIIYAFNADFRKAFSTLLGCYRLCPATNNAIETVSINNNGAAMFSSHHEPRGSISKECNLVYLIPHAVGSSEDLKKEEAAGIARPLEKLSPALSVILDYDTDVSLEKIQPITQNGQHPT
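Tetracycline-induced HEK293 Trex D1 cells, force-coupled to calcium, dye-loaded; compounds added and read 180 s, then EC80 dopamine added and calcium flux tracked kinetically another 180 s.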
D1 potentiator = enhances dopamine response at the human D1 receptor. AID 504651. P21728. 0.036% of 360,000 active. HEK293 TREx D1 cells, calcium flux, dopamine EC20 potentiation. potentiation, % at 10 µM; in the data active means potentiation above about 30%; further: 0% is about no effect
D1 agonist = human D1 receptor agonism; HEK293 T-REx D1 cells, calcium flux, agonist mode; activation, % at 2 µM; 1% of 360,000 active; AID 504660; further: 0% is about no effect
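Tetracycline-induced HEK293 TREx D1 cells, force-coupled to calcium signalling, were dye-loaded with a no-wash calcium kit. Compound was pin-added after a 10 s baseline. Fluorescence was read kinetically at 1 cycle/s for 180 s, with calcium rises flagged as agonism.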
TRHR PAM = TRH receptor (human) allosteric enhancement | P34981 | enhancement, % at 2 µM | TRHR cells, fluo-8 calcium fluorescence, EC20 TRH enhancement | 0.66% of 360,000 active; in the data active means enhancement above about 30%; further: 0% is about no effect
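Enhancer read-out: after compound pinning and an initial kinetic agonist-mode read, an EC20 of TRH (10 nM final) was injected and fluo-8 calcium signal (Ex 480/Em 530) followed at 1 s/cycle for 100 cycles in TRHR-expressing cells.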
TRHR agonist = TRH receptor (human) agonism. P34981. TRHR cells, calcium flux fluo-8, FDSS agonist mode. activation, % at 2 µM. 0.18% of 360,000 active; further: 0% is about no effect
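Fluo-8-loaded TRHR cells; 10 s baseline, compound added, kinetic Ca2+ fluorescence read 1/s, agonist mode.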
Starred values were filed as active, the others as inactive; . = not tested or not shown; ! = a repeat was not active. An excerpt weighted towards active compounds, which were near 4.6% of everything screened. Unless noted, no stated cut-off is given here; in the data, active means activation above about 30%; inactive means the rest.

SMILES	D1 antag	D1 potentiator	D1 agonist	TRHR PAM	TRHR agonist
N#CNC(=Nc1cccc(F)c1)SCc1cccc(F)c1	-32*	-6	23	-4	2
CCCCCCCCCC[N+](C)(C)CC/C=C1/c2ccccc2Sc2ccc(Cl)cc21	6	-4	53*	8	1
CCOc1ccc(C2C(C#N)=C(N)SC(N)=C2C#N)cc1OC	-11	-2	40*	1	16
CCCCCc1c(C)nc(Nc2ccc(F)cc2)[nH]c1=O	-29	-7	21	-8	5
C/C(=N\NC(=O)CSc1nc2ccccc2o1)c1cccc(O)c1	-35*	-4	6	9	0
Cc1cc([N+](=O)[O-])nn1Cc1ccc(C(=O)N/N=C/c2ccc(O)cc2O)cc1	-33*	-5	1	3	0
CCOC(=O)CSc1nnc(CNC(=O)c2ccc(S(=O)(=O)N3CCOCC3)cc2)n1C	-8	-3	8	-3	0
COc1c(CC=C(C)C)cc(C2CC(=O)c3c(O)cc(O)cc3O2)cc1CC=C(C)C (stereo not given)	-13	-8	3	33*	0
COc1ccc(-c2[nH]ncc2CNCCCSC)cc1F	-5	-1	1	0	1
COC(=O)c1ccc(S(=O)(=O)NCc2ccc(OC)cc2)n1C	-3	3	7	0	1
CCCSC1=N/C(=C/c2ccsc2)C(=O)N1c1ccccc1	-38*	-13	13	-1	1
Cc1ccc(S(=O)(=O)N(C)C)cc1NC(=O)COC(=O)CCC(=O)c1cccs1	-5	-4	2	-15	0
COC(=O)N/N=C/c1cc(Br)ccc1O	6	5	-1	5	0
O=C(Nc1cc(Sc2ccccn2)cc([N+](=O)[O-])c1)c1cccc(Cl)c1	-35*	-8	22	17	0
Cc1cc(C)cc(N(CC(=O)NC2CCCCC2)C(=O)c2ccc(C)s2)c1	-33*	-4	0	-6	0
CC(C)OCCCNC(=O)Cc1ccc(NC(=O)N2CCCCc3ccccc32)cc1	6	-4	2	36*	0
N#C/C(=N\Nc1ccc(Cl)cc1)C(N)=S	-15	-3	30*	-5	3
O=C(CCNC(=O)c1ccc(Cl)cc1)NCC(c1ccco1)N1CCCC1 (stereo not given)	-1	-2	1	-8	0
CCN(c1ccccc1)S(=O)(=O)c1ccc(Cl)c(NC(=O)c2ccc(=O)[nH]n2)c1	19	-3	1	10	0
O=C(NCc1ccc(F)cc1)c1ccc(N2CCOCC2)c([N+](=O)[O-])c1	1	-5	-1	3	0
CCn1c2ccccc2c2n[nH]c(=S)nc21	1	-3	1	-6	0
CCOC(=O)c1c(C)[nH]c(NC(=O)Nc2ccc(NC(C)=O)cc2)c1C	-21	-1	1	-1	1
COc1cc(Cc2cnc(N)nc2N)cc(OC)c1OC	-48*!	4	-1	5	1
Cc1ccccc1-n1c(Cn2c(=O)sc3ccccc32)nnc1SCC(=O)N1CCOCC1	-38*	.	4	3	0
Cc1ccc(-c2nc3ccccc3[nH]2)s1	1	1	2	35*	-1
SMILES	D1 antag	D1 potentiator	D1 agonist	TRHR PAM	TRHR agonist
CCOC(=O)c1c(NC(=O)CSc2nc(C)cc(C)c2C#N)sc(C(C)=O)c1C	9	-1	0	1	0
Cc1ccc(C=Nc2ccccc2C(=O)Nc2ccccc2)cc1	-9	-4	0	6	0
COc1ccc([N+](=O)[O-])cc1NC(=O)C(C)Sc1ccccc1 (stereo not given)	-24	-3	10	-4	0
COc1ccc(N2CCN(CC(O)COc3ccc(F)cc3)CC2)cc1 (stereo not given)	-66*	-22	12	11	0
O=C(COC(=O)COc1ccc2ccccc2c1)NCC(F)(F)F	-32*	3	25	-7	0
CNCCCC1c2ccccc2C=Cc2ccccc21	-22	-5	43*	27	3
Cc1ccc(NC(=O)CSc2nc3[nH]c(=O)cc(O)c3s2)c(Br)c1	0	0	1	-2	0
O=S(=O)(c1ccc2ccccc2c1)n1nc(-c2ccco2)nc1NCc1cccc(Cl)c1	-42*	-2	11	-4	1
O=C(CSc1nc(-c2cccs2)nc2cc(=O)[nH]n12)Nc1cccc(C(F)(F)F)c1	-38*	-2	6	-2	-1
COc1ccc(NC(=O)CC2C(=O)N(C)C(=S)N2CCc2ccccc2)cc1 (stereo not given)	-41*	-8	5	-1	1
O=C(Cn1c(=O)oc2cc(S(=O)(=O)N3CCCC3)ccc21)NCc1ccc(F)cc1	14	-5	11	-4	3
COc1cc2cc(C(=O)N3CCc4ccccc4C3)[nH]c2cc1OC	-33*	-7	-1	1	-1
O=C1c2[nH]nc(-c3ccccc3O)c2C(c2cccc(Br)c2)N1Cc1ccncc1 (stereo not given)	16	0	0	-6	0
Cc1ccc(SCc2nc(-c3ccc(C(=O)NCc4ccc(Cl)cc4)cc3)oc2C)cc1	-84*	-3	2	-10	0
COc1cc(NC(=O)c2ncn(-c3ccccc3)n2)cc(OC)c1	-18	5	0	4	-1
CN(CC(=O)NCc1ccc(F)cc1)S(=O)(=O)c1ccc2[nH]c3c(c2c1)CCCC3	-10	-1	1	-2	-1
O=C(Nc1cccc(Cl)c1)NC1CC2CCC(C1)N2Cc1ccco1 (stereo not given)	-41*	-7	19	-7	0
COc1ccc(C(C)=O)cc1COC(=O)CSC(C)C(=O)Nc1cc(C)on1 (stereo not given)	1	4	4	2	0
Brc1ccccc1OCCNCc1ccccc1	-75*	-16	13	5	0
COc1cccc(NC(=O)CCNS(=O)(=O)c2ccc(Br)s2)c1	-37*!	6	3	7	-1
COc1ccc(CCN2CC(C(=O)Nc3ccc4c(c3)OCO4)CC2=O)cc1OC (stereo not given)	-4	0	3	-11	0
O=C(NCCCCNC(=O)c1ccc(Br)cc1)c1ccc(Br)cc1	-33*	-5	0	-2	0
Cc1ccc(NC(=O)COC(=O)Cn2cnc3c2c(=O)n(C)c(=O)n3C)c(Cl)c1	1	-6	4	24	1
Cc1ccccc1Nc1sc(C(=O)c2ccccc2)c(N)c1S(C)(=O)=O	2	-3	11	-2	-1
O=C(C1=C[C@@H](c2ccccc2)C[C@@H](OCCCCO)O1)N1CCOCC1	-37*	-3	-5	2	0
